PubChem BioAssay (NCI)
About 83,000 compounds went through this panel and 20% of them were active in at least one assay; those are over-represented in the sample as a whole.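 48-hour exposure, single concentration, 96-well plates; percent growth endpoint where 0 means no net growth. Active: below 10.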 Values without a mark were called inactive. The source made the active and inactive calls.

system: HCT-116 colon; test: NCI-60 one-dose screen, 48 h (100 = growth as untreated, 0 = no growth, -100 = all killed); details: 10 µM unless noted

**Q.** With OC(Cc1cccnc1)c1ccccc1 (configuration not stated) as the compound, how does the growth read?
**A.** Its growth is 107%.

**Q.** For c1ccc2c(c1)[nH]c1c2cc[n+]2cc3c(cc12)CCCC3, which growth is on record?
**A.** Its growth is 14.7%.

**Q.** With CC(CCC(=O)O)(NC(=O)c1ccc([N+](=O)[O-])cc1)C(=O)O (configuration not stated) as the compound, how does the growth read?
**A.** Its growth is 98.9%.

**Q.** How did the growth turn out when O=Nc1ccc(O)c(=O)cc1 was run?
**A.** The growth was 2.12% (active).

**Q.** For Cn1cc(-c2csc(-c3cn(C)c4ncccc34)n2)c2cc(Br)cnc21, which growth is on record?
**A.** The growth was 90.6%.

**Q.** O=C(N1CCC(CN=c2cc3n(-c4ccc(Cl)cc4)c4ccccc4nc-3cc2Nc2ccc(Cl)cc2)CC1)N1CC1 was tested. Which growth did it give?
**A.** Its growth is -70.9% (active).

**Q.** For COc1ccc(C2=NNC(c3cc(Cc4ccc(O)c(C5CC(c6ccc(OC)cc6)=NN5)c4)ccc3O)C2)cc1 (configuration not stated), which growth is on record?
**A.** Its growth is 28.3%.

**Q.** With COc1cc(C2=NN(C(C)=O)C(c3ccc(OC(C)=O)cc3OC(C)=O)O2)c(OC(C)=O)c2ccccc12 (configuration not stated) as the compound, how does the growth read?
**A.** The growth was 14.4%.

**Q.** Which growth does the source give for CCCCC(C#N)C(N)=O (configuration not stated) here?
**A.** The growth was 98.4%.

**Q.** How did the growth turn out when O=C(Cn1ccnc1)NC(c1ccccc1)c1ccccc1 was run?
**A.** The growth was 106%.

**Q.** With CCOC(=O)c1cc(-c2cccnc2)nc2c(Cl)cc(Cl)cc12 as the compound, how does the growth read?
**A.** The growth was 56.4%.

**Q.** With CCOC(=O)c1c2c(c(C)n1Cc1ccc(OC)cc1)-c1nc(N)ncc1CC2 as the compound, how does the growth read?
**A.** The growth was 94.8%.

**Q.** For CC[C@]1(O)CC2CN(CCc3c([nH]c4ccccc34)[C@@](C(=O)OC)(c3cc4c(cc3OC)N(C)[C@H]3[C@@](O)(C(=O)OC)[C@H](OC(C)=O)[C@]5(CC)C=CCN6CC[C@]43[C@@H]65)C2)C1 (some centres not stated), which growth is on record?
**A.** Its growth is 1.69% (active).

**Q.** How did the growth turn out when Cc1cc(C(C)(C)c2cc(C)c(O)c(CN(C)C)c2)cc(CN(C)C)c1O was run?
**A.** Its growth is 55.1%.

**Q.** With Nc1ccccc1-c1ccc([N+](=O)[O-])cc1 as the compound, how does the growth read?
**A.** The growth was 60.1%.

**Q.** For O=C1/C(=C/c2ccc([N+](=O)[O-])o2)Oc2ccc(Cl)cc21, which growth is on record?
**A.** The growth was -26.6% (active).

**Q.** O=C(C(=O)N1CCOCC1)c1ccc(OC2OC(CO)C(O)C(O)C2O)cc1 (configuration not stated) was tested. Which growth did it give?
**A.** Its growth is 105%.

**Q.** With COc1cc2cn3c4ccc(O)cc4nc(N)c3c2cc1OC as the compound, how does the growth read?
**A.** Its growth is -50.7% (active).

**Q.** CC12CCCCC1C(C(N)=O)C(=O)O2 (configuration not stated) was tested. Which growth did it give?
**A.** Its growth is 112%.

**Q.** Which growth does the source give for CC1=C(C(=O)Nc2ccccc2)C(c2ccc3c(c2)OCCO3)NC(=O)N1 (configuration not stated) here?
**A.** The growth was 97.6%.

**Q.** Which growth does the source give for COc1cc(C2NC(c3ccc(Cl)cc3)C(C)C(=NC(=O)c3cnccn3)C2C)cc(OC)c1OC (configuration not stated) here?
**A.** Its growth is 78.9%.

**Q.** For Fc1ccc(-c2nnc(/C=C/c3cn(-c4ccccc4)nc3-c3ccccc3)o2)cc1, which growth is on record?
**A.** Its growth is 57%.

**Q.** With Clc1ccc([C@@H]2C[C@@H]3Cc4cc(Br)c5ccccc5c4N2O3)c(Cl)c1 as the compound, how does the growth read?
**A.** Its growth is 76.6%.

**Q.** COc1ccc(Nc2ccnc(NCCCNc3ccnc4cc(Cl)ccc34)n2)cc1 was tested. Which growth did it give?
**A.** Its growth is -100% (active).

**Q.** For O=C(CCc1nnc(SCc2ccccc2)s1)c1nc2ccccc2[nH]1, which growth is on record?
**A.** Its growth is 95%.

**Q.** How did the growth turn out when O=C(CSc1nnc(Nc2ccccc2)s1)NCCc1ccc(F)cc1 was run?
**A.** Its growth is 99.8%.

**Q.** O=C1Nc2ccccc2C12Nc1cc(Cl)ccc1S2 (configuration not stated) was tested. Which growth did it give?
**A.** Its growth is 84.5%.

**Q.** With Nc1nc(N)c([N+](=O)[O-])c(=O)[nH]1 as the compound, how does the growth read?
**A.** Its growth is 110%.

**Q.** With CC(C)C(=O)Cc1cnccn1 as the compound, how does the growth read?
**A.** The growth was 109%.

**Q.** With CCS(=O)(=O)OCCCl as the compound, how does the growth read?
**A.** Its growth is 107%.

**Q.** With CC(O)c1nc2c(c(=O)n(C)c(=O)n2C)n1C (configuration not stated) as the compound, how does the growth read?
**A.** Its growth is 90.2%.

**Q.** Which growth does the source give for NC(=O)SCC(=O)Nc1ccccc1-c1ccccc1 here?
**A.** Its growth is 87.4%.

**Q.** Cc1c(NCc2nnc3n(Cc4ccccc4)c(=O)c4c5c(sc4n23)CCCC5)c(=O)n(-c2ccccc2)n1C was tested. Which growth did it give?
**A.** Its growth is 88.1%.

**Q.** NC(N)=NC(N)=NCCCc1ccccc1 was tested. Which growth did it give?
**A.** The growth was 50.6% [100 µM].

**Q.** For Cn1[nH]cc(/C=N/C(N)=O)c1=O, which growth is on record?
**A.** Its growth is 109%.

**Q.** How did the growth turn out when O=C(Oc1ccc[nH]c1=O)c1cccc(Cl)c1 was run?
**A.** The growth was 88.5%.

**Q.** How did the growth turn out when Nc1nonc1-c1nc2ccccc2n1CC(=O)Nc1ccc2c(c1)COC2=O was run?
**A.** Its growth is 74.1%.
